# Experimental data: PubChem BioAssay (NCATS)
# Several values for one entry are separate records, joined by “and”; a condition that tells them apart may be missing. Equal entries are not always repeated. Values without a mark were called inactive. Inconclusive results are not listed. Activity calls are given as the source filed them. The call rests on the fitted dose curve; in most records, active means well fitted curve in the direction sought with a large enough effect; inconclusive means small, poorly fitted or top-dose-only effect, or another doubt; inactive means no such curve, though single readings can be large; an effect the other way counts as inactive or inconclusive.
# Key:
# [1] = biological target: Cytochrome P450 3A4 (Homo sapiens) (UniProt P08684); experiment: qHTS Assay for Activators of Cytochrome P450 3A4 (AID 885); further: nearly all actives have a fitted effect of over 65% in size
# Procedure, shortened: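 Using 20nM recombinant human CYP3A4 in potassium phosphate (200mM), substrate Luciferin-PPXE at 25uM, luminescent luciferin detection followed a 60-min RT NADPH reaction; data scaled to 57 uM ketoconazole.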
# [2] = biological target: Cytochrome P450 2D6 (Homo sapiens) (UniProt P10635); experiment: qHTS Assay for Inhibitors and Substrates of Cytochrome P450 2D6 (AID 891); further: nearly all actives have a fitted effect of over 60% in size
# Procedure, shortened: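 Luminescent read-out of luciferin formed by 5 nM human CYP2D6 demethylating 30 uM Luciferin-ME EGE (Km level) over 60 min at room temperature after NADPH regeneration addition. Data normalized to full inhibition by 1.43 uM quinidine.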
# [3] = biological target: Cytochrome P450 2C19 (Homo sapiens) (UniProt P33261); experiment: qHTS Assay for Inhibitors and Substrates of Cytochrome P450 2C19 (AID 899); further: nearly all actives have a fitted effect of over 60% in size
# Procedure, shortened: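 Human CYP2C19 (5nM) with Luciferin-H EGE at 10uM (its KM) in 50mM KPO4 was preincubated with compound for 10 min at 37C. NADPH regeneration started a 60 min 37C reaction. Luciferin was read by luminescence, normalized to 57uM ketoconazole.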
# Potency means the concentration at half of the fitted maximal effect.
# Chain of Cytochrome P450 2C19 (Homo sapiens) (P33261 whole entry, looked up): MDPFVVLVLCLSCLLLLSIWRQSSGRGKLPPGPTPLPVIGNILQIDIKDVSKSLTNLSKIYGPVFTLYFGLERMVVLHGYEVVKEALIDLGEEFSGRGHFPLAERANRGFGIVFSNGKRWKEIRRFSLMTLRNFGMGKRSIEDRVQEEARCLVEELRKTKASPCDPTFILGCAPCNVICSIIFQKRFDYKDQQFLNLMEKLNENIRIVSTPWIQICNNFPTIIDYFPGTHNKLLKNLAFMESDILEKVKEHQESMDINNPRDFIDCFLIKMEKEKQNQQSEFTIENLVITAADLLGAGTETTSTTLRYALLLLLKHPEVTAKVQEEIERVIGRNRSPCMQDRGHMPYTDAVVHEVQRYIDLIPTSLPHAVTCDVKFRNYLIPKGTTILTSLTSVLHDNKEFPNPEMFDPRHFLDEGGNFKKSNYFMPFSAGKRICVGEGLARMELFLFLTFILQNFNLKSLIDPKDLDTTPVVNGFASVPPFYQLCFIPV
# Chain of Cytochrome P450 3A4 (Homo sapiens) (P08684 whole entry, looked up): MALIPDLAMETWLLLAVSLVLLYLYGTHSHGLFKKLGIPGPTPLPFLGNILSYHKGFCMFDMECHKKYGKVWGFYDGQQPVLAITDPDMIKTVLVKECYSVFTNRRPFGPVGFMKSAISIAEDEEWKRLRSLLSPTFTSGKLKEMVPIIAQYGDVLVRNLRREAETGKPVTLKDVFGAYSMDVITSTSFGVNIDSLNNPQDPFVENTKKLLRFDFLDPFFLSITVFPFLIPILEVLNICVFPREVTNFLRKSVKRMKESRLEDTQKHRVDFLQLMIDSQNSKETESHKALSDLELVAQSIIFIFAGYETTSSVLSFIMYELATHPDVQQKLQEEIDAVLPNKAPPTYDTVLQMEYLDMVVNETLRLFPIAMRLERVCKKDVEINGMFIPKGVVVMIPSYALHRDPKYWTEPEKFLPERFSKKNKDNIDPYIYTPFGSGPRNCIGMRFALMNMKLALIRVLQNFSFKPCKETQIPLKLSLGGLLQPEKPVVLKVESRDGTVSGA
# Chain of Cytochrome P450 2D6 (Homo sapiens) (P10635 whole entry, looked up): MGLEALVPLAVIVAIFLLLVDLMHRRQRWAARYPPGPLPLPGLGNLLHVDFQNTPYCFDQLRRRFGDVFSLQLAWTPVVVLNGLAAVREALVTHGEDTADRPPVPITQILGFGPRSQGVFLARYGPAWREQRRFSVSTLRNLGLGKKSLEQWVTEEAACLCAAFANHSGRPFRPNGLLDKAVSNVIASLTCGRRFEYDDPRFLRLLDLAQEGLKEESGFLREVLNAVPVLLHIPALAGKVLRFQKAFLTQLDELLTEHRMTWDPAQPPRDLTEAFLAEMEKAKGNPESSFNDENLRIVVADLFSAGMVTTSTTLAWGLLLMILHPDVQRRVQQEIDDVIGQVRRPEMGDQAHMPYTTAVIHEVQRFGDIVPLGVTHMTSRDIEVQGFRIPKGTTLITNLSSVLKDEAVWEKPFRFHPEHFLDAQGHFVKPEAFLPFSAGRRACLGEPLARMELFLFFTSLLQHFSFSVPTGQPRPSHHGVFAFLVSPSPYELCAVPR
structure (smiles),measurement,setting,value
O=C(NCCC[N+]1=CC=N[C@H]1c1ccccc1)N1CCCc2nc(-c3ccc(Br)cc3)ccc21,"activity change, positive = activation",[1],-35.8% [at 11.4 µM]
same,Potency,[2],0.0794 µM (active)
FC(F)(F)c1ccc(CN2C[C@@H]3C(c4ccc(Cl)nc4)C4(c5ccccc5)CC3(C4)[C@H]2c2ccccc2)cc1 (some centres not stated),Potency,[1],inactive
CC1(C)CC(=O)c2c(oc3cc(O)c(O)cc23)C1,Potency,[1],inactive
CCC1=C(OC(=O)N(CC)CC)N2C(=O)OC(=NCCOC)[C@]2(C)[C@H]2C1=CC[C@H]1C(=O)N(C)C(=O)[C@H]12,Potency,[1],inactive
CC(=O)OC[C@H]1O[C@@H](O/N=C(\C)CCN2CCCCc3nc(C)c(C)cc32)[C@H](OC(C)=O)[C@@H](OC(C)=O)[C@H]1OC(C)=O,"activity change, positive = activation",[1],-53.9% [at 11.4 µM]
same,Potency,[2],3.98 µM (active)
COC(=O)NC(c1ccco1)[C@]1(C(C)=O)CCCC1=O (some centres not stated),"activity change, positive = activation",[1],-35.9% [at 11.4 µM]
same,Potency,[2],inactive
same,Potency,[3],inactive
CC(=O)OC[C@H]1O[C@@H](O/N=C(\C)CCN2CCCc3nc(C)c(C)cc32)[C@H](OC(C)=O)[C@@H](OC(C)=O)[C@H]1OC(C)=O,"activity change, positive = activation",[1],-36.5% [at 11.4 µM]
same,Potency,[2],3.16 µM (active)
COC(=O)c1cccc(C#CC(NP(=O)(c2ccccc2)c2ccccc2)c2ccccc2)c1 (configuration not stated),Potency,[1],inactive
CCc1cc2c(nc1CC)CCN(CC/C(C)=N/O[C@@H](C)CN1CCCc3nc(C)c(C)cc31)C2,"activity change, positive = activation",[1],-50.2% [at 11.4 µM]
same,Potency,[2],3.98 µM (active)
CC(C)=NO[C@@H](C)CN1CCCCc2nc(C)c(C)cc21,"activity change, positive = activation",[1],-46.4% [at 11.4 µM]
same,Potency,[2],2.51 µM (active)
COc1cccc(C2C(C)CCC3C(=O)N(C)C(C(C)C)C(=O)N32)c1 (configuration not stated),"activity change, positive = activation",[1],-59.1% [at 11.4 µM]
same,Potency,[2],inactive
same,Potency,[3],inactive
COC(=O)C/C=C\[C@@H](C)[C@@H](/C=N\OC[C@@H](O)[C@H]1O[C@H]2OC(C)(C)O[C@H]2[C@@H]1O)OC,"activity change, positive = activation",[1],-43.3% [at 11.4 µM]
same,Potency,[2],inactive
C=CCOC(=O)C(C(=O)CC)C(NC(=O)OC)c1ccc(F)cc1 (configuration not stated),"activity change, positive = activation",[1],-52.3% [at 11.4 µM]
same,Potency,[2],inactive
same,Potency,[3],inactive
COC(=O)C1=C(C)N(Cc2ccccc2)C2=C3C(=O)N(c4ccccc4)C(=O)C3[C@@](O)(C(=O)OC)C(=O)N2C1c1ccccc1 (some centres not stated),"activity change, positive = activation",[1],-39.6% [at 11.4 µM] and -38.9% [at 11.4 µM]
same,Potency,[2],inactive
same,Potency,[3],inactive
CO[C@@H]1COC(=O)[C@@H](C)NC(=O)C/C=C\[C@@H](C)[C@H](NS(=O)(=O)c2ccc(C)cc2)COC(=O)[C@H](C)NC(=O)C/C=C\[C@H]1C,"activity change, positive = activation",[1],-53.2% [at 11.4 µM]
same,Potency,[2],inactive
COC(=O)c1ccc(C23CC4(C2)[C@H](CN(Cc2ccc(C(F)(F)F)cc2)[C@@H]4c2ccccc2)C3c2ccccc2)cc1 (some centres not stated),Potency,[1],inactive
CO/N=C(\C)CCN1CCCCc2nc(C)c(C)cc21,"activity change, positive = activation",[1],-38.2% [at 11.4 µM]
same,Potency,[2],3.98 µM (active)
C[C@@]12CCC3c4ccc(OC5C=CC(c6ccccc6)OC5CO)cc4CCC3C1CCC2=O (some centres not stated),Potency,[1],3.16 µM (active)
same,Potency,[2],inactive
same,Potency,[3],inactive
COc1ccc(COC(=O)N/N=C2/C[C@@H](O)[C@@H](O)[C@@H]3[C@@H]4C(=O)N([C@@H](C)c5ccccc5)C(=O)[C@H]4CC[C@H]23)cc1,"activity change, positive = activation",[1],-54.4% [at 11.4 µM]
COC(=O)[C@@H]1C[C@@]2(O)[C@H](O)[C@H](O)[C@H](O)C[C@H]2N1CC(c1ccccc1)c1ccccc1,Potency,[1],inactive
COc1ccc(OC2C=CC(C#Cc3ccc(C(C)(C)C)cc3)OC2CO)cc1 (configuration not stated),"activity change, positive = activation",[1],-56.3% [at 11.4 µM]
same,Potency,[2],inactive
CO[C@@H]1COC(=O)[C@@H](CCSC)NC(=O)C/C=C\[C@@H](C)COC(=O)CCC[C@H]1C,"activity change, positive = activation",[1],-30.5% [at 11.4 µM]
COC(=O)c1ccc(CN2[C@@H]3C[C@@H](O)CC[C@@H]3C[C@H]2C(=O)OC)cc1,Potency,[1],inactive
Cc1ccc2oc(=O)c3c4cc(O)c(O)c(C)c4oc3c2c1,Potency,[1],inactive
CC(C)=CCC/C(C)=C/CO/N=C1/C[C@@H](O)[C@@H](O)[C@@H]2[C@@H]3C(=O)N(C[C@@H]4CCCO4)C(=O)[C@H]3CC[C@H]12,"activity change, positive = activation",[1],-35.7% [at 11.4 µM]
CCN1C(=O)[C@H]2[C@H]3[C@H](O)[C@H](O)C/C(=N/OC[C@@H](C)[C@H](OCc4ccccc4)C(C)C)[C@@H]3CC[C@@H]2C1=O,"activity change, positive = activation",[1],-44.7% [at 11.4 µM]
CC(=O)OC[C@H]1O[C@@H](O/N=C(\C)CCN2CCc3nc(-c4ccccc4)c(-c4ccccc4)cc3C2)[C@H](OC(C)=O)[C@@H](OC(C)=O)[C@H]1OC(C)=O,"activity change, positive = activation",[1],-41.6% [at 11.4 µM]
same,Potency,[2],3.16 µM (active)
CC1CCC2C(=O)OC(CO)CN2C1c1ccc(Br)cc1 (configuration not stated),"activity change, positive = activation",[1],-46.2% [at 11.4 µM]
same,Potency,[2],inactive
same,Potency,[3],0.158 µM (active)
COC(=O)c1ccc(C23CC4(C2)[C@H](CN(C)[C@@H]4c2ccccc2)C3c2ccc(C(F)(F)F)cc2)cc1 (some centres not stated),Potency,[1],inactive
CC(=O)OC[C@@H]1O[C@H](C/C=N\O[C@@H](C)CN2CCCCc3nc(C)c(C)cc32)C=C[C@@H]1OC(C)=O,"activity change, positive = activation",[1],-57.2% [at 11.4 µM]
same,Potency,[2],3.16 µM (active)
COC(=O)C(/C=C/C(C)Cc1cc(Br)cc(OCc2ccccc2)c1OC)OCc1ccccc1 (configuration not stated),"activity change, positive = activation",[1],-50.4% [at 11.4 µM]
same,Potency,[2],inactive
same,Potency,[3],inactive
COc1ccc(COC(=O)N/N=C2/C[C@@H](O)[C@@H](O)[C@@H]3[C@H]4C(=O)N(c5ccc(F)cc5F)C(=O)[C@@H]4CC[C@@H]23)cc1,"activity change, positive = activation",[1],-42.8% [at 11.4 µM]
